# Experimental data from PubChem BioAssay (NCATS).
# Several values for one entry are separate records, joined by “and”; a condition that tells them apart may be missing. Equal values may be shown once. Results filed as inconclusive are left out. Where a call stands in place of a potency, no number is given. A number with no mark means an inactive call. Activity calls are given as the source filed them. Unless noted, the call rests on the fitted dose curve; in most records, active means well fitted curve in the direction sought with a large enough effect; inconclusive means small, poorly fitted or top-dose-only effect, or another doubt; inactive means no such curve, though single readings can be large; an effect the other way counts as inactive or inconclusive.
# Columns and labels:
# [1] = target: Cellular tumor antigen p53 (Homo sapiens) (UniProt P04637); test: Primary qHTS for small molecule compounds that upregulate eGFP-tagged delta133p53alpha (in N-terminal) cells. (AID 2060322); conditions: NCI-H358 eGFP-delta133p53alpha fluorescence, 24 h; activation: active compounds read high; further: nearly all actives have a fitted effect of over 75% in size; further: potency means the concentration at half of the fitted maximal effect;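 on activation: cells pre-induced with doxycycline then dosed without doxycycline; series mostly up to about 56 µM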
# How it was run: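 NCI-H358 cells pre-induced 24 h with 10 ng/ml doxycycline for eGFP-delta133p53alpha, plated dox-free and exposed 24 h at 37C to titrated compounds. Fixed, Hoechst-stained; gated GFP peak intensity by laser scanning cytometry, normalized to DMSO (0%) and 57.5 uM 5-azacytidine (100%).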
# [2] = target: Aldehyde dehydrogenase, mitochondrial (Homo sapiens) (UniProt P05091); test: qHTS for Inhibitors of the Aldehyde Dehydrogenase Family (ALDH2) Confirmatory screens (AID 2061303; active means well fitted inhibition curve with a large enough effect; title and protocol of this record describe different tests; further: nearly all actives have a fitted effect of over 45% in size; further: potency means the concentration at half of the fitted maximal effect)
# [3] = qHTS for Inhibitors of the Aldehyde Dehydrogenase Family (ALDH1A2, ALDH1A3, ALDH2, ALDH3A1) (AID 2061307); further: nearly all actives have a fitted effect of over 50% in size; on potency: test system not described further here; potency means the concentration at half of the fitted maximal effect
# [4] = target: Aldehyde dehydrogenase, mitochondrial (Homo sapiens) (UniProt P05091); test: qHTS for Inhibitors of the Aldehyde Dehydrogenase Family (ALDH2) Primary screen (AID 2061308); further: nearly all actives have a fitted effect of over 55% in size; further: potency means the concentration at half of the fitted maximal effect
# [5] = target: Aldehyde dehydrogenase 1A1 (Homo sapiens) (UniProt P00352); test: qHTS for Inhibitors of the Aldehyde Dehydrogenase Family (ALDH1A1) Confirmatory screens (AID 2061316); further: nearly all actives have a fitted effect of over 65% in size; further: potency means the concentration at half of the fitted maximal effect
# [6] = target: Retinal dehydrogenase 2 (Homo sapiens) (UniProt O94788); test: qHTS for Inhibitors of the Aldehyde Dehydrogenase Family (ALDH1A2) Confirmation screens (AID 2061314); further: nearly all actives have a fitted effect of over 65% in size; further: potency means the concentration at half of the fitted maximal effect
# [7] = target: Retinaldehyde dehydrogenase 3 (Homo sapiens) (UniProt P47895); test: qHTS for Inhibitors of the Aldehyde Dehydrogenase Family (ALDH1A3) Primary screen (AID 2061315)
# [8] = target: Retinaldehyde dehydrogenase 3 (Homo sapiens) (UniProt P47895); test: qHTS for Inhibitors of the Aldehyde Dehydrogenase Family (ALDH1A3) Validation screen (AID 2061312); further: nearly all actives have a fitted effect of over 45% in size; further: potency means the concentration at half of the fitted maximal effect
# [9] = BET inhibitor-based combinations targeting novel dependencies in MECOM-rearranged (r) AML: SET-2 cell line (AID 2202231); conditions: SET-2 AML cells viability, CellTiter-Glo luminescence, 48 h; viability: active compounds read low, concentration not given here; further: nearly all actives have a fitted effect of over 35% in size; further: potency means the concentration at half of the fitted maximal effect
# How it was run: (§1)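 Here, 11-point titrations of each agent were applied to 500 seeded cells and incubated 48 hr; CellTiter-Glo signal, scaled against DMSO and empty wells, was integrated as AUC, then Z-scored within the individual line.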
# [10] = BET inhibitor-based combinations targeting novel dependencies in MECOM-rearranged (r) AML: OCI-AML3 cell line (AID 2202232); conditions: Potency: OCI-AML3 viability; further: nearly all actives have a fitted effect of over 35% in size; further: potency means the concentration at half of the fitted maximal effect
# How it was run: as §1
# [11] = BET inhibitor-based combinations targeting novel dependencies in MECOM-rearranged (r) AML: MV-4-11 cell line (AID 2202233); further: nearly all actives have a fitted effect of over 45% in size; further: potency means the concentration at half of the fitted maximal effect
# How it was run: (§2)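 Normalized to DMSO and empty-well controls, the luminescence data from CellTiter-Glo after 48 hr drug exposure were fitted across 11 concentrations. Reported metrics are area under the dose-response curve and its Z-transformed form.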
# [12] = BET inhibitor-based combinations targeting novel dependencies in MECOM-rearranged (r) AML: UCSD-AML1 cell line (AID 2202235); further: nearly all actives have a fitted effect of over 40% in size; further: potency means the concentration at half of the fitted maximal effect
# How it was run: as §2
# [13] = BET inhibitor-based combinations targeting novel dependencies in MECOM-rearranged (r) AML: AML-191 cell line (AID 2202236; further: nearly all actives have a fitted effect of over 35% in size; further: potency means the concentration at half of the fitted maximal effect)
# How it was run: as §1
# [14] = BET inhibitor-based combinations targeting novel dependencies in MECOM-rearranged (r) AML: AML-194 cell line (AID 2202237; further: nearly all actives have a fitted effect of over 40% in size; further: potency means the concentration at half of the fitted maximal effect)
# How it was run: as §1
# [15] = BET inhibitor-based combinations targeting novel dependencies in MECOM-rearranged (r) AML: HNT-34 cell line (AID 2202234); further: nearly all actives have a fitted effect of over 35% in size; further: potency means the concentration at half of the fitted maximal effect
# How it was run: as §2
# [16] = target: Retinaldehyde dehydrogenase 3 (Homo sapiens) (UniProt P47895); test: qHTS for Inhibitors of the Aldehyde Dehydrogenase Family (ALDH1A3) Confirmatory screens (AID 2061311); further: nearly all actives have a fitted effect of over 60% in size; further: potency means the concentration at half of the fitted maximal effect
# Cellular tumor antigen p53 (Homo sapiens), sequence (P04637 whole entry, looked up): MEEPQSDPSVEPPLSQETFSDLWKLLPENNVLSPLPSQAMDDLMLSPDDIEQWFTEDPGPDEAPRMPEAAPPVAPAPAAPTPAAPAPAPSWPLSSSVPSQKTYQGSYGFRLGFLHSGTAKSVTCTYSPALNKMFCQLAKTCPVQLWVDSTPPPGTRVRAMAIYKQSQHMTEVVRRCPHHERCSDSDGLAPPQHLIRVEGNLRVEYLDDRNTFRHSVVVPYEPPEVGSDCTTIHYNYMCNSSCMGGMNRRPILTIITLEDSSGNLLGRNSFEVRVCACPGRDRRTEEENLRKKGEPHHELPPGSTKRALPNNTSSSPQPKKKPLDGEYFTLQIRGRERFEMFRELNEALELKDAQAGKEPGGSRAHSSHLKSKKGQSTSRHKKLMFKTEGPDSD
structure (smiles),measurement,setting,value
COc1ccc(NC(=O)c2ccc(-c3ccc(C(=N)N)cc3C)cc2)cc1N1CCN(C)CC1,activation,[1],8.11%
same,Potency,[2],inactive
same,Potency,[3],inactive
same,Potency,[4],inactive
same,Potency,[5],12700 nM (active)
COc1cc(NC(=O)c2ccccn2)ccc1Cl,activation,[1],-5.25%
same,Potency,[2],inactive
same,Potency,[3],inactive
same,Potency,[4],inactive
same,Potency,[6],inactive
same,Potency,[7],inactive
same,Potency,[5],inactive
S=C(c1ccc(-c2ccc(Cl)c(Cl)c2)o1)N1CCCCC1,activation,[1],-7.64%
same,Potency,[2],2830 nM (active)
same,Potency,[3],12700 nM (active)
same,Potency,[4],22400 nM (active)
same,Potency,[8],inactive
same,Potency,[7],inactive
same,Potency,[5],5040 nM (active)
Cc1ccc(-c2c(C(=O)CCl)n(CCCO)c3ncnc(N)c23)cc1,Potency,[1],12 µM (active)
same,Potency,[2],inactive
same,Potency,[3],inactive
same,Potency,[4],inactive
same,Potency,[7],inactive
same,Potency,[5],inactive
COc1cc(/C=C/C(=O)OCC2OC(OC3(CO)OC(CO)C(O)C3O)C(O)C(O)C2O)ccc1O (stereo not given),activation,[1],10.7%
same,Potency,[2],inactive
same,Potency,[3],inactive
same,Potency,[4],inactive
same,Potency,[5],inactive
Cc1nc2c(C#N)c[nH]n2c(=O)c1C(C)C,activation,[1],23.5%
same,Potency,[2],inactive
same,Potency,[3],inactive
same,Potency,[4],inactive
same,Potency,[6],inactive
same,Potency,[7],inactive
same,Potency,[5],inactive
CSC(=O)OCC1=C[C@@H]2OC(=O)C3=CO[C@@H](O[C@@H]4O[C@H](CO)[C@@H](O)[C@H](O)[C@H]4O)[C@H]1[C@@H]32,activation,[1],-22.1%
same,Potency,[2],inactive
same,Potency,[3],inactive
same,Potency,[4],inactive
same,Potency,[6],inactive
same,Potency,[5],inactive
CC1(C)SCCN(S(=O)(=O)c2ccc(Oc3ccncc3)cc2)[C@H]1C(=O)NO,activation,[1],20.3%
same,Potency,[2],inactive
same,Potency,[3],inactive
same,Potency,[4],inactive
same,Potency,[6],inactive
CCOc1ccc(Nc2nc(-c3c(C)nc4ccccn34)cs2)cc1,activation,[1],-3.9% and 0%
same,Potency,[2],15800 nM (active)
same,Potency,[3],7940 nM (active)
same,Potency,[4],inactive
same,Potency,[8],inactive
same,Potency,[6],inactive
same,Potency,[7],inactive
same,Potency,[9],132 nM (active)
same,Potency,[10],83.3 nM (active)
same,Potency,[11],105 nM (active)
same,Potency,[12],93.4 nM (active)
same,Potency,[13],83.3 nM (active)
same,Potency,[14],332 nM (active)
NC1(c2ccc(NC(=O)c3ccnc(-c4cc(C(=O)O)ccn4)c3)cc2)CC1,activation,[1],15.7%
same,Potency,[2],inactive
same,Potency,[3],inactive
same,Potency,[4],inactive
same,Potency,[7],inactive
Cc1ncc(-c2ccnc(Nc3ccc(S(C)(=O)=O)cc3)n2)n1C(C)C,Potency,[1],3.06 µM (active) and 2.69 µM (active)
same,Potency,[2],inactive
same,Potency,[3],11300 nM (active)
same,Potency,[4],inactive
same,Potency,[7],inactive
same,Potency,[5],inactive
same,Potency,[10],2350 nM (active)
same,Potency,[11],590 nM (active)
same,Potency,[15],1480 nM (active)
same,Potency,[12],1320 nM (active)
same,Potency,[13],1180 nM (active)
same,Potency,[14],1860 nM (active)
CC1CCC23COC(=O)C2=CC(O)CC3C1(C)CCC1=CC(O)OC1=O (stereo not given),activation,[1],-3.82%
same,Potency,[2],inactive
same,Potency,[3],inactive
same,Potency,[4],inactive
same,Potency,[6],inactive
same,Potency,[7],inactive
C=C(C)C(=O)O[C@H]1[C@H]2C(=C)C(=O)O[C@@H]2/C=C(\CO)CC/C=C(/C=O)[C@@H]1O,activation,[1],-6.11%
same,Potency,[2],inactive
same,Potency,[3],inactive
same,Potency,[4],inactive
same,Potency,[6],inactive
O=C(OCC1=C[C@@H](O)[C@@H]2C=CO[C@@H](O[C@@H]3O[C@H](CO)[C@@H](O)[C@H](O)[C@H]3O)[C@H]12)c1ccc(O)cc1,activation,[1],3.57%
same,Potency,[2],inactive
same,Potency,[3],inactive
same,Potency,[4],inactive
same,Potency,[6],inactive
same,Potency,[7],inactive
CCC[C@H](N[C@@H](C)C(=O)N1[C@H](C(=O)O)C[C@@H]2CCCC[C@@H]21)C(=O)O,activation,[1],-7.64%
same,Potency,[2],inactive
same,Potency,[3],inactive
same,Potency,[4],inactive
same,Potency,[6],inactive
same,Potency,[7],inactive
same,Potency,[5],inactive
O=C1Nc2ccccc2-c2nc3ccccc3c(=O)n2-c2c(O)cccc21,activation,[1],23.2%
same,Potency,[2],inactive
same,Potency,[3],inactive
same,Potency,[4],inactive
same,Potency,[7],inactive
Cc1cc2ncc(C(=O)NCC(C)(C)NCC(=O)N3CCC[C@H]3C#N)cn2n1,activation,[1],-6.33%
same,Potency,[2],inactive
same,Potency,[3],inactive
same,Potency,[16],inactive
same,Potency,[6],inactive
O=C(CN1C2=NCCN2c2ccccc21)c1ccc(-c2ccccc2)cc1,activation,[1],7.16%
same,Potency,[2],3570 nM (active)
same,Potency,[3],3570 nM (active)
same,Potency,[16],31600 nM (active)
same,Potency,[8],inactive
same,Potency,[6],inactive
same,Potency,[7],inactive
CN1CCN(C2=Nc3ccccc3Nc3ccc(O)cc32)CC1,activation,[1],1.91%
same,Potency,[2],inactive
same,Potency,[3],inactive
same,Potency,[4],inactive
same,Potency,[8],inactive
same,Potency,[6],inactive
same,Potency,[5],inactive
CN(C)c1cccc(-c2c3c(=O)n(-c4ccccc4Cl)[nH]c3cc(=O)n2C)c1,activation,[1],5.36% and -13.4%
same,Potency,[2],inactive
same,Potency,[3],inactive
same,Potency,[4],inactive
same,Potency,[6],inactive
same,viability,[9],110%
same,Potency,[10],inactive
same,Potency,[11],inactive
same,Potency,[15],inactive
same,Potency,[12],inactive
same,Potency,[13],inactive
same,Potency,[14],inactive
CN(C)c1ccc(C2O[C@@H](c3ccccc3)C[C@H](c3ccccc3)O2)cc1 (stereo not given in full),activation,[1],-3.34%
same,Potency,[2],3550 nM (active)
same,Potency,[3],3570 nM (active)
same,Potency,[16],3550 nM (active)
same,Potency,[8],44700 nM (active)
same,Potency,[6],10000 nM (active)
same,Potency,[5],10000 nM (active)
CC(C)C[C@H](NC(=O)[C@@H](NC(=O)c1cccc(-c2ccccc2)n1)[C@@H](C)O)B(O)O,Potency,[1],385 nM (active) and 16.9 µM (active)
same,Potency,[2],inactive
same,Potency,[3],inactive
same,Potency,[16],inactive
same,Potency,[8],10000 nM (active)
same,Potency,[6],inactive
same,Potency,[7],inactive
same,Potency,[5],inactive
same,Potency,[9],72.3 nM (active)
same,Potency,[10],40.7 nM (active)
same,Potency,[11],51.2 nM (active)
same,Potency,[15],64.5 nM (active)
same,Potency,[12],72.3 nM (active)
same,Potency,[13],81.1 nM (active)
same,Potency,[14],91 nM (active)
